TWEAK Fn14 block: inhibitors of TWEAK-Fn14 interaction signaling. TWEAK-stimulated Fn14 reporter cells, luciferase luminescence, 8 h. inhibition, % at 10 µM. 360,000 tested, 2% active. AID 1159606; in the data active = inhibition above about 50%
KKLEB tox: counter-screen for CF NF-kB inhibitors: cytotoxicity; AID 602141; 360,000 tested, 0.36% active; activity change (cytotoxicity), % at 5 µM; KKLEB CF airway cells viability, ATPlite luminescence, overnight; stronger effect = lower value; cells stimulated with P. aeruginosa culture filtrate;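 active = corrected activity change at or below -50% at 5 µM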
HIF-2a inh: inhibitors of HIF-2a | 786-0 RCC cells HIF-2a reporter, luciferase luminescence, overnight | inhibition, % at 18.8 µM | 360,000 tested, 0.72% active | AID 624352;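 active = inhibition of the luminescence signal of 40% or more relative to plate controls, in a single-dose primary screen at 18.75 µM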
TROY NFkB inh: TROY signaling inhibition | Q293 LMP1-TROYcd NF-kB luciferase reporter, 4 h | inhibition, % at 10 µM | 360,000 tested, 0.98% active;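 active = compounds whose plate-normalised and pattern-corrected inhibition of the luciferase reporter signal at the single screening dose is 50% or more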
Peg3 promoter: Peg3 promoter activity inhibition; HeLa PEG-Prom luciferase reporter, luminescence, overnight; 360,000 tested, 1.7% active; inhibition, % at 20 µM; AID 588405;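 active = inhibition of at least 50% at 20 µM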
CF NFkB block: blocks PAF-induced NF-kB reporter in cystic fibrosis cells; KKLEB NF-kB-GFP reporter, GFP fluorescence overnight; inhibition, % at 5 µM; 360,000 tested, 0.86% active; AID 588850;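 active = at least 50% inhibition at 5 µM, scaled per plate between neutral and stimulator controls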;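 also: PAF is a Pseudomonas aeruginosa culture filtrate used as stimulus; plate controls were PAF-stimulated DMSO wells for no effect and unstimulated DMSO wells for full effect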
Mdm2 MdmX conf: Mdm2/MdmX (human) interaction inhibition, confirmed. shares compounds with HIF-2a inh. SaOS-2 split-luciferase Mdm2/MdmX complementation, luminescence. inhibition, % at 8 µM. 740 tested, 99% active;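 active = mean inhibition of the luminescence signal across two replicates at or above 26 percent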
Target sequence (O15151 whole entry, looked up): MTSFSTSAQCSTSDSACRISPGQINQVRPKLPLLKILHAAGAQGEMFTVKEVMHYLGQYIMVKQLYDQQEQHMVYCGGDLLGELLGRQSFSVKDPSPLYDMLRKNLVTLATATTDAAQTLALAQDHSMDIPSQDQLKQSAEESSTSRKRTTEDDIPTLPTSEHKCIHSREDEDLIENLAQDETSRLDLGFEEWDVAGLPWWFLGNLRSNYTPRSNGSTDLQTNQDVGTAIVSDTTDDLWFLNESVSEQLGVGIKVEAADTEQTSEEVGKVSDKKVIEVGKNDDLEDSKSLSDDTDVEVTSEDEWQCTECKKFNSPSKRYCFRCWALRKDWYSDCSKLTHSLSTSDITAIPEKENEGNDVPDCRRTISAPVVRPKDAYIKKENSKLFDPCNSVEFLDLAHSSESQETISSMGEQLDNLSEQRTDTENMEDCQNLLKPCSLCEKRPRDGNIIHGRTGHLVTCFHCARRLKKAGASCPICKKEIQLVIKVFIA
Target sequence (Q00987 whole entry, looked up): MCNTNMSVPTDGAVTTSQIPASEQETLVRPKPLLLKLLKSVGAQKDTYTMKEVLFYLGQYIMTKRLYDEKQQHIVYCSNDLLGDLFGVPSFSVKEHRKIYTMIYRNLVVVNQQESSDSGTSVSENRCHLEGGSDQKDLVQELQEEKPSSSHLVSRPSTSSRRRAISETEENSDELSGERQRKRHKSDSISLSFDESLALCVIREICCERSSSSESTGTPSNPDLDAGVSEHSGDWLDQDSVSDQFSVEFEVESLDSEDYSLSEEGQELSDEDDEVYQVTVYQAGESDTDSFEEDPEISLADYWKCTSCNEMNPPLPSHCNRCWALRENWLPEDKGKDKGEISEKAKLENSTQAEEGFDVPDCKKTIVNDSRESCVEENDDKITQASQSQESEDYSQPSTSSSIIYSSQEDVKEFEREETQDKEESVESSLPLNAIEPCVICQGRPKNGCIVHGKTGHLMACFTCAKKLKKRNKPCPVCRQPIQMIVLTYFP
HIF-2a conf: HIF-2a inhibition, single concentration confirmation. shares compounds with HIF-2a inh. 786-0 RCC cells, HIF-2a luciferase reporter luminescence, overnight. inhibition, % at 18.8 µM. 1,800 tested, 56% active. AID 651580;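 active = mean inhibition across four replicates of at least 40 percent at the single tested concentration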
HIF-1a cs: HIF-1a inhibition counter-screen for HIF-2a hits | 1,800 tested, 72% active | MiaPaCa-2 HIF-1a luciferase reporter, desferoxamine, overnight | shares compounds with HIF-2a inh | inhibition, % at 18.8 µM;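 active = mean inhibition of the reporter signal across four replicates at the single tested dose of 50% or more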
An asterisk follows results filed as active; / = not tested or not shown. This is a sample that favours compounds with a hit; in the whole collection about 4% have one here.

SMILES	TWEAK Fn14 block	KKLEB tox	HIF-2a inh	TROY NFkB inh	Peg3 promoter	CF NFkB block	HIF-2a conf	HIF-1a cs	others
CC(=O)NC1=NN(C(C)=O)C(C)(c2cccc([N+](=O)[O-])c2)S1 (stereo not drawn)	0.7	10.7	7.8	-11.8	15.6	-0.5	/	/
O=C(NC(=S)Nc1ccccc1N1CCCC1)c1ccco1	33.4	-6.2	75.9*	36.0	-18.3	9.4	-7.9	6.6
CCN(CC)S(=O)(=O)c1cc([N+](=O)[O-])ccc1NNC(=O)Nc1ccc(Cl)c(Cl)c1	59.0*	-32.3	13.7	53.6*	48.6	47.8	/	/	Mdm2 MdmX conf=93.7*
Nc1c(N(C(=O)Nc2ccc(Cl)c(Cl)c2)C2CCCC2)c(=O)[nH]c(=O)n1Cc1ccccc1	-13.9	-27.2	40.5*	-9.6	47.6	18.6	11.4	102.5*
CCOC(=O)c1sc(NC(=O)CSc2nnnn2-c2ccc(C)cc2)c(C(=O)OCC)c1C	-5.5	-11.1	-8.5	13.0	5.5	5.7	/	/
COc1ccc(CC(=O)Nc2nncs2)cc1OC	-11.4	-4.0	20.8	-11.5	-2.1	7.9	/	/
Cc1sc2ncnc(Sc3nnnn3-c3ccc(Cl)cc3)c2c1C	101.7*	-57.2*	41.4*	65.4*	88.5*	83.9*	1.2	102.0*	Mdm2 MdmX conf=102.7*
CC(=O)C(=Cc1ccc(-c2ccccc2)cc1)C(=O)c1ccccc1	55.2*	/	65.1*	11.4	/	/	-18.6	103.2*
CNC(=O)c1nnsc1S(=O)(=O)c1ccc(Cl)cc1	58.8*	-92.4*	64.6*	69.2*	105.5*	90.5*	73.6*	50.1*	Mdm2 MdmX conf=103.7*
O=C(OCc1nc2ccsc2c(=O)[nH]1)c1cc(Br)c(Br)s1	-9.1	-3.5	3.0	6.3	-4.7	24.4	/	/
CNC[C@H](CC1CCCCC1)NC[C@H](CO)NCCc1cccc(C(F)(F)F)c1	-22.5	-19.2	1.9	-15.6	100.7*	30.7	/	/	Mdm2 MdmX conf=103.2*
O=C(O)CN1C(=O)/C(=C\c2cc([N+](=O)[O-])ccc2OCc2ccccc2Cl)SC1=S	16.0	2.3	1.1	5.4	-3.3	11.3	/	/
CN(C)CCCNc1cc(C(C)(C)C)nc2c(-c3ccc(Cl)cc3)cnn12	-47.9	-18.7	-41.8	-19.7	103.6*	38.3	/	/	Mdm2 MdmX conf=102.5*
O=C(Cc1coc2cc3c(cc12)CCC3)OCC(=O)N1CCCC1=O	82.9*	-15.8	79.8*	59.1*	27.6	35.2	77.5*	83.3*
Cc1nnnn1/C(=C\c1ccccc1)C(=O)OCC(=O)Nc1ccc(Cl)cc1F	69.8*	-70.0*	88.2*	65.4*	98.3*	84.0*	95.6*	56.5*
CCN(c1ccccc1)S(=O)(=O)c1ccc(NC(=O)c2nc(S(C)(=O)=O)ncc2Cl)cc1	88.2*	-101.1*	92.0*	70.4*	108.2*	102.5*	/	/	Mdm2 MdmX conf=102.5*
COc1ccc(OC)c(NC(=O)Nc2ccc3c(c2)OCO3)c1	-23.9	-0.9	-62.9	-27.8	-59.7	27.7	/	/
O=C(Nc1ccc([N+](=O)[O-])cc1)Nc1ccc(OC(F)F)c(Cl)c1	82.3*	-69.2*	41.6*	60.9*	99.5*	64.1*	-70.4	100.1*
O=C(/C=C\Nc1ccc2c(c1)OCO2)c1cccs1	30.0	-39.0	-87.3	-54.7	3.8	-0.2	/	/
O=C(CCCc1ccccc1)Nc1cccc(C(=O)O)c1	-3.9	2.2	54.5*	-14.7	39.8	2.0	58.9*	-44.7
CCC1(C)Cc2ccccc2-c2nc(NCCO)n(-c3ccccc3)c(=O)c21 (stereo not drawn)	-5.7	-0.9	2.0	3.8	22.6	6.1	/	/
Cc1ccc(-c2nc(N)c3c(-c4ccc(C)cc4)nn(C(C)(C)C)c3n2)cc1	12.7	1.1	2.1	-22.7	0.6	2.9	/	/
O=C(Nc1cccc(NC(=O)c2cc([N+](=O)[O-])ccc2Cl)n1)c1cc([N+](=O)[O-])ccc1Cl	-17.6	-13.3	83.7*	-29.3	92.8*	-6.4	25.3	102.2*	Mdm2 MdmX conf=100.5*
CCN(CC)C(=O)c1ccc2nc3ccccc3nc2c1	11.8	9.2	-75.8	-11.7	-70.6	-10.1	/	/
CC(C)(C)n1nc(-c2ccc(Cl)cc2)c2c(N)ncnc21	-54.4	4.5	62.7*	7.6	69.3*	45.5	43.4*	80.0*
SMILES	TWEAK Fn14 block	KKLEB tox	HIF-2a inh	TROY NFkB inh	Peg3 promoter	CF NFkB block	HIF-2a conf	HIF-1a cs	others
CC1(Cc2ccc(Cl)cc2)C(=O)Nc2ccc(-c3ccc(F)c(Cl)c3)cc21 (stereo not drawn)	2.7	-9.5	1.8	-0.6	7.4	20.7	/	/
CC1(C(=O)Nc2ccc3c(c2)OCCO3)CSCC(=O)N1C1CCN(Cc2ccccc2)CC1 (stereo not drawn)	/	/	5.7	/	/	/	/	/
Cc1cc(C)n(-c2ncc(C#N)cn2)n1	-12.3	13.9	49.5*	8.6	-0.9	0.9	4.3	-2.8
COc1ccccc1NS(=O)(=O)c1ccc(C(=O)NCC(c2ccccc2OC)N2CCCC2)cc1 (stereo not drawn)	1.9	5.5	0.5	-3.5	-8.6	-0.7	/	/
CC(=O)Nc1cccc(NS(=O)(=O)Cc2ccc(Cl)cc2)c1	-16.8	4.6	5.9	-10.0	11.3	3.6	/	/
O=C(Nc1ccc(NC(=O)c2ccco2)c(Cl)c1)c1ccc2c(c1)OCCO2	-18.4	-1.0	-197.9	-29.9	-133.5	-22.1	/	/
COc1ccc(C=C2C(=O)c3ccccc3C2=O)cc1O	-9.3	-7.7	10.6	42.9	-3.8	-7.8	/	/
Brc1cc(Br)c2ncnc(N3CCCCC3)c2c1	21.5	-19.8	54.2*	7.8	56.4*	51.6*	24.9	88.2*
CCn1c(=O)oc2cc(NC(=O)CCl)ccc21	-0.2	17.1	40.2*	12.5	47.0	-61.8	17.6	84.1*
CC(C)(C)n1nnnc1C(c1cccnc1)N1CCN(c2cccc(C(F)(F)F)c2)CC1 (stereo not drawn)	-16.4	-1.5	16.2	-10.6	0.8	9.0	/	/
CC1CCc2c(sc3nc(C(C)(C)C)nc(N4CCN(C(=O)CCl)CC4)c23)C1 (stereo not drawn)	2.0	-92.3*	42.5*	0.5	56.2*	96.6*	33.3	105.9*
N#Cc1ccc(Oc2nc(C#N)cc(-c3ccccc3)n2)cc1	39.0	5.6	10.7	29.0	2.1	-4.0	/	/
CC1CC(=O)Nc2ccccc2N1C(=O)COc1cc(Cl)ccc1Cl (stereo not drawn)	5.6	5.1	9.8	-26.5	6.9	7.0	/	/
